Screening results (PubChem)
Nrf2 activator: qHTS of Nrf2 Activators | AREc32 ARE-luciferase reporter (MCF7-derived line), luminescence, 24 h | Potency, µM (titrated, usually from 46.1 µM), inactives show at the top dose activation, most hits filed as activators | actives 0.31% (n = 410,000) | AID 624171, 2012; note: potency is the fitted concentration of half-maximal effect; % of control where 0% means no effect; nearly all actives have a fitted effect of over 65% in size
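For detection, Steady-Glo was added and plates sat 30 min at RT; before that, AREc32_Fluc cells grown overnight in OPTI-MEM/5% FBS had been treated with 23 nL compound for 24 hr at 37 deg C.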
TSG101-PTAP inh: qHTS Assay for Iinhibitors of HIV-1 Budding by Blocking the Interaction of PTAP/TSG101; 340,000 tested, under 10 active; Potency, µM (highest dose often 115 µM), inactives show at the top dose activity change, negative = inhibition, hits mostly inhibitors; Tumor susceptibility gene 101 protein (Homo sapiens), Q99816; Fluorescence polarization, FITC-PTAP peptide / Tsg101 binding; active = well fitted inhibition curve with a large enough effect in the main read-out, with a control signal flat, not every such curve was filed as active; inconclusive = small, poorly fitted or top-dose-only effect, or effect the other way, or a change in a side signal; inactive = no such curve, though single readings can be large or run the other way; note: potency is the fitted concentration of half-maximal effect; % of control where 0% means no effect
Target sequence (Q99816 whole entry, looked up): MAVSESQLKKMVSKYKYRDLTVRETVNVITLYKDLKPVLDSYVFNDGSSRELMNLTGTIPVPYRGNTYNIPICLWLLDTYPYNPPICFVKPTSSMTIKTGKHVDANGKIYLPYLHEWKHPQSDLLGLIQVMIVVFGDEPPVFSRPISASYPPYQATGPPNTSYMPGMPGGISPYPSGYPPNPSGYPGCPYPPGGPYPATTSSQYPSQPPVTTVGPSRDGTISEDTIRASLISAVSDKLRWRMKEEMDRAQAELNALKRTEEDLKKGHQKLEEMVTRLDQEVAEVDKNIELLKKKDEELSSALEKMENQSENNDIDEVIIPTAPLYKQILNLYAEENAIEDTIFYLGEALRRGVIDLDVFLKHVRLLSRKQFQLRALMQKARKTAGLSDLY
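Tsg101 binding domain (10 uM final) was mixed with compound and a FITC-labeled PTAP peptide (50 nM final) in HEPES pH 7.5 buffer with NaCl, Tween 20, EDTA and TCEP; fluorescence polarization was read after 20 min at r.t.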
A549 tox: Nrf2 qHTS screen for inhibitors: counterscreen for cytotoxicity; A549 ARE-Fluc cells, CellTiter-Fluor viability, 18-24 h; Potency, µM (titrated, usually from 46 µM), for the others: at the highest dose activity change, negative = cytotoxicity, most hits filed as inhibitors; actives 0.16% (n = 390,000); AID 504648, 2011; note: potency is the fitted concentration of half-maximal effect; % is set by controls: 0 for no effect and ±100 for the full control effect
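A549 ARE-Fluc cells in 5% FBS OPTI-MEM, 5000 cells/well, rested 2 h then exposed to compounds in concentration-response for 18-24 h at 37 °C. Viability by CellTiter-Fluor fluorescence (Ex 405/Em 525) after 30 min; luciferase luminescence (BugLite, 15 min, RT) read afterwards.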
miR-21 reporter: qHTS Assay for Modulators of miRNAs and/orActivators of miR-21; 340,000 tested, under 10 active; AID 2288, 2010; HeLa miR-21 FLuc reporter, luciferase, 48 h; Potency, µM (highest dose often 38.3 µM), without a hit: at the top dose activity change, positive = activation, usual class: activators;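 note: % of control where 0% means no effect; miR-21 action dims this reporter so a rising signal means less miR-21 action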
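HeLa cells stably expressing CMV-driven firefly luciferase with a downstream miR-21 binding sequence, endogenously expressing miR-21, were treated with titrations (up to about 40uM final) for 48 hours at 37 degree Celsius. Luciferase luminescence was read after lysis.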
Nrf2 inh: Nrf2 qHTS screen for inhibitors; A549 ARE-Fluc reporter, luciferase luminescence, 18-24 h; Potency, µM (series often up to 46 µM), for the others: at the highest dose activity change, negative = inhibition, most hits filed as inhibitors; actives 2.1% (n = 360,000); AID 504444, 2011; note: potency is the fitted concentration of half-maximal effect; % is set by controls: 0 for no effect and ±100 for the full control effect; nearly all actives have a fitted effect of over 60% in size
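In this cell-based qHTS, ARE-driven firefly luciferase in A549 cells reports Nrf2 activity; the luminescent signal after BugLite lysis is the measured value, with a prior CellTiter-Fluor read for cell health.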
Glioma ERSR ind: qHTS for Inducers of the Endoplasmic Reticulum Stress Response (ERSR) in Human Glioma: qHTS; U87-MG GRP78 promoter luciferase reporter, 16 h; Potency, µM, inactives show at the top dose activation, usual class: activators; actives 0.02% (n = 420,000); note: potency is the fitted concentration of half-maximal effect; series mostly up to about 76 µM; % of control where 0% means no effect; nearly all actives have a fitted effect of over 35% in size
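Stably transfected U87-MG glioma cells carrying a GRP78-based luciferase sensor; 16 h compound incubation. Luminescence end-point read 10 min after Bright-Glo addition at room temperature.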
The depositor's hits bear a star; u = inconclusive; x = no result given; [ ] = dose if it differs, or a comment. Most compounds without a hit are left out; they make up all but 2.1% or so of the library. Unless noted, calls come from the whole dose curve; as a rule, active = well fitted curve in the direction sought with a large enough effect; inconclusive = small, poorly fitted or top-dose-only effect, or another doubt; inactive = no such curve, though single readings can be large; an effect the other way counts as inactive or inconclusive.

SMILES	Nrf2 activator	TSG101-PTAP inh	A549 tox	miR-21 reporter	Nrf2 inh	Glioma ERSR ind
C=CCn1c(SCC(=O)Nc2sccc2C(N)=O)nc2ccc(Cl)cc2c1=O	10%	-7%	u	14%	u	5%
S=C(NCC1CCCO1)N1CCN(c2nc(-c3ccc(Cl)cc3)cs2)CC1 (configuration not stated)	5%	2%	u	23%	16µM*	-7%
O=C(Nc1nnc(C2CC2)o1)c1ccc(S(=O)(=O)N2CCc3ccccc3C2)cc1	3%	-5%	u	-1%	u	-2%
COC(=O)c1cc(C)nc2c1C(=O)C(=O)C=C2N1CCOCC1	-4%	0%	u	u	16µM*	-14%
COc1ccccc1-c1c(C)oc2cc(OC(=O)c3ccco3)ccc2c1=O	-1%	-8%	x	-9%	-49%	-5%
O=C(NC1CCCCC1)C(c1ccccc1)N1CCC2(CC1)OCCO2 (configuration not stated)	0%	-4%	-3%	3%	-5%	-2%
O=c1cc2oc3cc(O)c(O)cc3c(-c3ccccc3O)c-2cc1O	u	u	-18%	14%	u	17%
CC(=O)c1ccc([N+](C)(C)C)cc1	x	x	x	x	x	-1%
O=C(N/N=C/c1ccco1)C1CC1c1ccccc1 (configuration not stated)	24%	-5%	-2%	-7%	-25%	-2%
O=C(COC(=O)c1cc([N+](=O)[O-])ccc1NCCO)Nc1cccc(S(=O)(=O)N2CCCC2)c1	0%	-5%	-17%	x	-21%	-4%
CCOc1cc(C)cc2oc(=O)cc(-c3ccccc3)c12	-1%	-13%	-2%	0%	u	0%
COC(=O)c1sc(-c2cccs2)cc1NC(=O)/C=C/C(=O)O	16µM*	-10%	-7%	3%	11%	7%
C=CCC[C@H](Cc1ccc(F)cc1)C(=O)OC[C@@H](NC(=O)[C@@H](CC=C)CC(=O)N(CCO)Cc1ccccc1)C(C)(C)C	-5%	-7%	6.5µM*	x	3.3µM*	-4%
CC(/C=N/NC(=O)CSc1nnc(SCc2ccccc2)s1)=C\c1ccco1	11µM*	1%	-1%	0%	1%	-4%
Cn1c(=O)n(/N=C/c2ccccc2)c2ccccc21	11µM*	-2%	11%	-21%	3%	1%
N#Cc1ccccc1NC(=O)CSC1=Nc2ccccc2C2CC=NN12 (configuration not stated)	5%	0%	1%	0%	-19%	-3%
Cc1csc2c(N3CCN(C(=S)Nc4ccc(F)cc4F)CC3)ncnc12	1%	-1%	-5%	3%	18µM*	-4%
COc1cccc(-c2ccnc(-n3ncc(C(=O)NCc4cccnc4)c3C3CC3)n2)c1	x	x	x	x	x	-1%
O=[S+]([O-])(c1ccc2c(c1)OCCO2)N1CCN([S+](=O)([O-])c2cc(Cl)ccc2F)CC1	x	x	0%	x	-8%	x
Cc1ccc(NCc2ccc(O)c3ncccc23)c(F)c1	x	x	-10%	x	21µM*	x
COc1ccccc1CNS(=O)(=O)c1ccc2c(c1)CC(C)N2C(=O)C1CCC1 (configuration not stated)	3%	-1%	-14%	16%	18µM*	-4%
CNc1cccc(S(=O)(=O)N2CCCN(S(=O)(=O)c3ccc4c(c3)OCCO4)CC2)c1	x	x	-3%	x	-7%	x
Cc1cccc(OCc2nnc(SCC(=O)N3CCN(c4ccccc4)CC3)o2)c1C	-1%	-5%	-7%	-5%	u	-5%
CCN1CCN(c2cc(C)c3cc(NC(=O)c4cc(OC)c(OC)c(OC)c4)ccc3n2)CC1	22%	x	-17%	3%	x	3%
S=c1[nH]nc(-c2ccco2)n1/N=C/c1cccc(Cl)c1Cl	8.9µM*	-7%	-3%	-11%	3%	-3%
